High-throughput results from PubChem.
PK Bst: alters activity of Bacillus stearothermophilus pyruvate kinase; purified pyruvate kinase, luminescence ATP production; ribose 5-phosphate activator present at AC10; AID 361; Potency, µM; 1.2% of 51,000 active; in the data active = potency below about 11 µM; inconclusive = mostly about 12 µM to 25 µM;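 the screen sought inhibitors and activators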
Tau filament bind: binds recombinant human tau filaments | recombinant tau filaments, thioflavin S fluorescence, 15 h; filaments grown with octadecylsulfate alongside compound | Potency, µM (titrated, usually from 57.1 µM) | 2% of 71,000 active | AID 596;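 also: actives lower thioflavin S fluorescence by blocking filaments or displacing dye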
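Thioflavine S fluorescence (ex 450, em 510 nm) reports filaments formed from 1 uM human tau plus 30 uM ODS over 15 h at 37 C (10 mM HEPES pH 7.4, 100 mM NaCl, 5 mM DTT); compounds displacing dye or blocking filaments lower signal.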
Hsp90 Hop PPI: changes Hsp90-Hop TPR2A binding signal, up or down. AID 595. AlphaScreen TPR2A-His6 binding biotin-Hsp90 C-terminal peptide. 0.44% of 71,000 active. Potency, µM (highest dose often 57 µM); active = well fitted curve in either direction with a large enough effect; inconclusive = small, poorly fitted or top-dose-only effect, or another doubt
15-hLO inh: 15-hLO (ALOX15) enzyme inhibition; Potency, µM (titrated, usually from 57.1 µM), hits mostly inhibitors; AID 887; P16050; purified 15hLO-1, xylenol orange hydroperoxide absorbance; 1.4% of 74,000 active; also: nearly all actives have a fitted effect of over 55% in size
Target sequence (P16050 whole entry, looked up): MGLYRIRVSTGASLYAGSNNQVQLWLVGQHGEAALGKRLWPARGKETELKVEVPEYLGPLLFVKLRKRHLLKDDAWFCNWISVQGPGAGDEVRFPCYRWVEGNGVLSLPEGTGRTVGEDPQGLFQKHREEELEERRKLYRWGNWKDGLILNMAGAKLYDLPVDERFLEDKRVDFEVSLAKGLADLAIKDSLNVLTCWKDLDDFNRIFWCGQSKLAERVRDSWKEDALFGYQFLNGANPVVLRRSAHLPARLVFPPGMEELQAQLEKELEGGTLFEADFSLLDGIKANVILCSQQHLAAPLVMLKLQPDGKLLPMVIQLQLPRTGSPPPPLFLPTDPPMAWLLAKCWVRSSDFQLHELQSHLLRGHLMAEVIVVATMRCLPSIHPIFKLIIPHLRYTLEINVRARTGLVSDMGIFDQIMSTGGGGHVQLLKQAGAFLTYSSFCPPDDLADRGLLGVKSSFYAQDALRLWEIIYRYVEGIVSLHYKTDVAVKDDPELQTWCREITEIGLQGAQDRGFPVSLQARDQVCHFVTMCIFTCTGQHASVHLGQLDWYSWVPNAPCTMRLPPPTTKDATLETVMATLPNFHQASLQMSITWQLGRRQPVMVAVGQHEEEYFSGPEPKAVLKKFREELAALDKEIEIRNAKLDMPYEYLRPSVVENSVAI
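Purified human 15hLO-1 (40 nM) in 25 mM Hepes pH 7.5, 0.01% Triton X-100, preincubated 15 min RT with compound, then 50 uM arachidonic acid for 6 min. Hydroperoxide read by ferrous/xylenol orange, 30 min; 573/405 nm absorbance ratio gave progress.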
ERK AVP inh: blocks ERK signaling stimulated by vasopressin. HEK293-V1b, vasopressin-stimulated pERK AlphaScreen. Potency, µM (top dose mostly 57.5 µM), usual class: inhibitors. 0.99% of 72,000 active. AID 995; also: nearly all actives have a fitted effect of over 55% in size
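HEK293 cells stably expressing V1b receptor, seeded overnight in 1% FBS, were treated with compounds for 30 min at 37C, then stimulated 5 min with 25 nM vasopressin; phospho-ERK read by AlphaScreen SureFire after lysis.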
FLuc inh: blocks Photinus pyralis firefly luciferase activity; P08659; purified firefly luciferase, luminescence, 8 min; Potency, µM (series often up to 57.1 µM), most hits filed as inhibitors; 2.2% of 72,000 active; AID 411; also: nearly all actives have a fitted effect of over 40% in size
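Substrate buffer containing 10 uM ATP (pH 7.2 imidazole, Mg2+, KCl, detergent, BSA) is dispensed, compound pinned in, then luciferase/luciferin detector mix added. After 8 min at ambient temperature, light output is measured.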
Numbers stand for hits; . = inactive; ? = inconclusive; / = no result given; [ ] = remark or other dose. A selection: hits, their analogues and other compounds. The true share with any hit is near 6.1%. Unless noted, calls follow the shape of the dose curve; as a rule, active = well fitted curve in the direction sought with a large enough effect; inconclusive = small, poorly fitted or top-dose-only effect, or another doubt; inactive = no such curve, though single readings can be large; an effect the other way counts as inactive or inconclusive.

SMILES	PK Bst	Tau filament bind	Hsp90 Hop PPI	15-hLO inh	ERK AVP inh	FLuc inh
COC(=O)c1cc(NCc2cccs2)ccc1N1CCOCC1	.	.	.	20µM	.	.
COC(=O)C1C(=O)c2c([nH]c(C(=O)OC3CCCCC3)c2C)CC1C (stereo not given)	/	.	.	.	.	1µM
C[C@@H](CCc1ccc(O)cc1)NCCc1ccc(O)c(O)c1	/	?	?	.	?	.
O=C(NCCc1ccccc1)c1cnn2c(C(F)F)cc(C3CC3)nc12	.	.	.	.	.	.
CN1C=CC=C/C1=C(\C#N)c1nc2ccccc2[nH]1	.	31.6µM	.	.	.	.
COC(=O)N1[C@H](C)C=C[C@]1(Cc1ccccc1)C(=O)NCc1ccc(N(C)C)cc1	/	.	.	20µM	.	/
Nc1ccc(-c2nc3ccc(-c4nc5ccc(N)cc5[nH]4)cc3[nH]2)cc1	/	/	/	.	12.6µM	/
COC(=O)C1=C2N(Cc3ccccc3)C(C)=C(C(=O)OC)C(c3ccccc3)N2C(=O)[C@](O)(C(=O)OC)C1 (stereo not given in full)	/	/	/	.[11.4 µM]	.[11.5 µM]	/
CCCCCn1c(-c2ccco2)nc2nc3ccccc3nc21	/	12.6µM	.	?	.	.
CCCCCCCCCCCCCCCCCCOC[C@@H](COP(=O)([O-])OCC[N+](C)(C)C)OC	/	.	.	.	.	.
Cc1ccc(C(=O)C2CCN(CC(=O)Nc3ccc4c(c3)OCCO4)CC2)cc1	.	.	.	.	.	.
COc1ccc(C(=O)Nc2ccc(OC)c(OC)c2)cc1	.	.	.	.	.	25µM
COC(=O)c1cc(OC)c(=O)c2c(OC)c(OC)ccc2c1	/	/	/	.	.	/
O=C(Nc1ccc(F)c(F)c1)c1ccc2c(c1)OCO2	/	.	.	.	.	?
COc1cccc(Cn2c(=O)c(-c3cccs3)nc3cnc(N4CCNCC4)nc32)c1	/	.	.	.	.	.[11.4 µM]
CC(=O)c1sc(NC(=O)C2(F)C(F)(F)C(F)(F)C(F)(F)C(F)(F)C2(F)F)nc1C	.	.	.	.	.	.
CN(C)C(=O)COc1ccc2ccc(=O)oc2c1	/	.	.	.	.	.
N#Cc1c(N)nc(SCc2ccccc2)c(C#N)c1-c1ccco1	.	.	.	?	.	.
O=S(=O)(NCCN1CCCC1)c1cccc2cccnc12	/	?	.	10µM	/	.
CS(=O)(=O)c1ccc([C@H](O)[C@H](CF)NC(=O)C(Cl)Cl)cc1	/	.	?	.	.	.
COc1cccc(NC(=O)CNC(C)CCC(C)C)c1 (stereo not given)	.	20µM	.	.	.	.
CN1CCC2(CC1)CCN(C(=O)c1ccncc1)CC2	/	.	.	.	.	.[11.4 µM]
CC(=O)OC[C@@H]1O[C@@H](O/N=C2/C[C@@H](O)[C@@H](O)[C@@H]3[C@@H]4C(=O)N([C@@H](C)c5ccccc5)C(=O)[C@H]4CC[C@@H]23)[C@H](OC(C)=O)[C@H](OC(C)=O)[C@@H]1OC(C)=O	/	/	/	.[11.4 µM]	.[11.5 µM]	.[11.4 µM]
CC(C)C[C@@H](CC(=O)N[C@H](CC(=O)N[C@@H]1CCNC[C@H]1C(=O)N[C@H](CC(=O)N[C@@H](CCC(=O)O)CC(=O)O)CC(C)C)C(C)C)NC(=O)[C@@H]1CNCC[C@H]1N	/	.	.	/	/	/
O=C(O)c1ccc(NS(=O)(=O)c2cccc3ccccc23)cc1	/	/	/	.	/	/
SMILES	PK Bst	Tau filament bind	Hsp90 Hop PPI	15-hLO inh	ERK AVP inh	FLuc inh
CCOC(=O)c1sc2nc(-c3ccco3)c3c(c2c1N)CC(C)(C)OC3	.	13µM	.	16µM	.	.
O=C1C(Cl)=C(N2CCCCC2)C(=O)N1c1ccccc1	/	.	?	16µM	.	.
O=C(c1ccncc1)N1CCC2(CC1)CN(c1ccccc1)C2	/	.	.	.	.	.[11.4 µM]
COc1ccc(C(=O)N2CCN(c3nc4cc(C)ccc4cc3C#N)CC2)c(OC)c1	.	.	.	.	.	.
CC(C)(C)OC(=O)[C@H]([C@@H]1N[C@@H](C(=O)O)C(C)(C)S1)N1C(=O)c2ccccc2C1=O	/	.[11.4 µM]	.[11 µM]	.[11.4 µM]	.[11.5 µM]	.[11.4 µM]
O=C(Oc1ccccc1)N1CCC2(CC1)CCN(c1cccc(-c3ccccc3)c1)CC2	/	.	.	.	.	.[11.4 µM]
Cc1ccc(S(=O)(=O)c2cc3c(=O)n4ccccc4nc3n(Cc3ccco3)c2=N)cc1C	.	.	.	31.6µM	.	.
C/C=C(/C)C#N	/	.	?	.	.	/
COc1cc2c(cc1OC)[C@@H]1C(=O)c3ccc4c(c3O[C@@H]1CO2)C=CC(C)(C)O4	/	.	?	.	.	.
N#CC1=C(N)Oc2n[nH]c(-c3ccncc3)c2C1c1ccsc1 (stereo not given)	.	.	.	?	10µM	.
Clc1ccc2[nH]c3c(NCC4CCCO4)ncnc3c2c1 (stereo not given)	.	.	.	?	25µM	.
COc1ccc(OC)c(N2Cc3cc(C)c(C)cc3C2)c1	.	16µM	?	.	.	.
CCOc1cc(C(=O)Nc2ccc3c(c2)OCO3)ccc1OC(F)F	.	.	.	.	20µM	.
CCOC(=O)c1sc2nc3c(cc2c1N)COC(C)(C)C3	.	.	.	.	.	20µM
NCCCc1ccc2oc3ccccc3c2c1	/	.[11.4 µM]	.[11 µM]	.[11.4 µM]	.[11.5 µM]	.[11.4 µM]
CC1CCC/C(=C\Nc2ccc3c(c2)OCO3)C1=O (stereo not given)	.	25.1µM	.	.	.	10µM
NCC1O[C@@H](O[C@@H]2C(O)[C@H](O[C@H]3OC(CO)C(O)C(N)C3O)[C@@H](N)C[C@H]2N)C(N)C(O)C1O (stereo not given in full)	/	/	/	.	.	/
CCCCC(=O)Nc1ccc(N2CCN(C(=O)CC)CC2)cc1	.	.	?	.	25µM	.
COc1nc(N2CCCCCC2)nc(N2CCCCCC2)n1	.	.	.	.	.	.
Cc1cc(C)n(-c2ccc(C(=O)Nc3ccccn3)cc2)n1	.	.	.	.	.	13µM
CC12C(=O)OC(=O)C1(C)C1CCC2O1 (stereo not given)	/	/	/	.	?	/
COc1cccc(C(=O)NC2CC3CCCC(C2)N3CC(=O)Nc2ccccc2)c1 (stereo not given)	.	.	?	.	.	.
COc1cccc(Nc2ncc3ncc(=O)n(C)c3n2)c1	/	.	.	.	.	.[11.4 µM]
CO[C@]1(NC(=O)Cc2cccs2)C(=O)N2C(C(=O)O)=C(COC(N)=O)CS[C@H]21	/	.	.	.	.	.
O=C(Nc1cccc(NC(=O)c2ccco2)c1)c1ccc2c(c1)OCO2	.	.	.	.	.	.
SMILES	PK Bst	Tau filament bind	Hsp90 Hop PPI	15-hLO inh	ERK AVP inh	FLuc inh
N#Cc1cccc(-c2ccc3ncnc(NCc4ccccc4)c3c2)c1	/	.	.	.	?	.[2.29 µM]
CN(O)/C=c1/ccc2c(n1)C(=O)C=CC=2	.	.	2µM	.	.	.
CN(C)c1ccc(-c2nccc(NCc3cccs3)n2)cc1	/	.	.	?	.	0.501µM
CCN1C(=O)[C@H]2[C@H]3[C@H](O)[C@H](O)C/C(=N/OC/C=C(\C)CCC=C(C)C)[C@H]3CC[C@@H]2C1=O	/	/	/	.[11.4 µM]	.[11.5 µM]	.[11.4 µM]
O=C(NC1CCN(Cc2ccccc2)C1)c1ccc(Cc2nc3ccccc3[nH]2)cc1 (stereo not given)	/	/	/	.	/	/
CC1CCCN(C/C(O)=C(\C#N)c2nc3ccccc3[nH]2)C1 (stereo not given)	.	.	.	.	.	.
C[N+](C)(C)c1cc2c(nn1)Nc1ccccc1S2	/	.[11.4 µM]	.[11 µM]	?	.[11.5 µM]	.[11.4 µM]
COc1ccc(C(=O)c2cnc(C(C)C)n2C)cc1	/	.	.	.	.	.
Cc1ccc2nc(-c3ccc(NC(=O)c4ccco4)cc3)[nH]c2c1	7.2	.	.	.	.	5.01µM
O=C(O)[C@H]1CN[C@H](C(=O)O)C1	/	39.8µM	.	?	.	.
O=S1(=O)c2cccc3cccc(c23)N1Cc1nnc(-c2ccccc2Br)o1	2.1	.	.	.	.	.
Cc1cc(C(=O)Nc2ccc3c(c2)OCO3)cs1	.	.	.	.	.	16µM
